Measured values reported in PubChem BioAssay.
Potency and affinity values are given separately. Inconclusive results are not listed. Unmarked numbers belong to inactive results.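 The calls were made as follows: active = signal-lowering compounds whose fitted half-maximal concentration is at or below twice the top tested dose in every run; inconclusive = runs disagree, flat 30 to 70% inhibition, or poor curve fit; inactive = the rest.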

Assay: inhibitors of CMV-promoter luciferase reporter, dose response, counter-screen for Pax8 inhibitor project, cell-based, HEK293, luminescence, dry powder (AID 743020);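 also: HEK293 cells stably expressing the CMV luciferase reporter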
Conditions: SteadyGlo luminescence, 24 h; series mostly up to 35 µM; activity change, negative = inhibition: at the top concentration

Row | Structure (SMILES) | activity change, negative = inhibition
1 | Cc1cccc(S(=O)(=O)N2CC[C@@H]3[C@H](CO)N(C)c4ccc(C#Cc5ccc(F)cc5)cc4[C@@H]32)c1 | 3.56% [at 30 µM]
2 | O=C(C[C@H]1CC[C@@H]2[C@H](COC[C@H](O)CN2S(=O)(=O)c2cccc(F)c2)O1)Nc1ccc(-c2ccccc2)cc1 | 0.842%
3 | C[C@H]1CCCCO[C@H](CN(C)C(=O)Nc2cccc3ccccc23)[C@@H](C)CN([C@@H](C)CO)C(=O)c2cc(NS(=O)(=O)c3ccc(F)cc3)ccc2O1 | 4.96%
4 | C[C@H]1CN([C@@H](C)CO)C(=O)c2c(c3ccccc3n2C)-c2ccccc2CO[C@@H]1CN(C)Cc1cccc(C(F)(F)F)c1 | 1.86%
5 | CN(C[C@H]1N[C@@H](CO)[C@@H]1c1ccc(-c2cccc(F)c2)cc1)S(C)(=O)=O | 3.04%
6 | C[C@@H]1CN([C@@H](C)CO)C(=O)Cc2cc(NS(=O)(=O)c3ccc(Cl)cc3)ccc2O[C@H]1CN(C)Cc1ccc(Cl)c(Cl)c1 | 8%
7 | Cc1ccccc1-c1ccc([C@@H]2[C@@H](CO)N3CCCCN(C(=O)NC4CCCC4)C[C@H]23)cc1 | 3.1%
8 | Cc1ccc(S(=O)(=O)Nc2ccc3c(c2)C(=O)N([C@H](C)CO)C[C@@H](C)[C@H](CN(C)S(=O)(=O)c2ccc(C)cc2)OCCCC[C@H](C)O3)cc1 | 0.785%
9 | C[C@@H]1CCCCO[C@@H](CN(C)Cc2ccc(Cl)c(Cl)c2)[C@H](C)CN([C@H](C)CO)C(=O)c2cc(NS(=O)(=O)c3ccc(Cl)cc3)ccc2O1 | -0.723%
10 | COc1ccc(S(=O)(=O)Nc2ccc3c(c2)C(=O)N([C@H](C)CO)C[C@H](C)[C@@H](CN(C)S(=O)(=O)c2ccc(F)cc2)OCCCC[C@H](C)O3)cc1 | -6.92%
11 | C[C@@H]1CCCCO[C@@H](CN(C)C(=O)Nc2ccc(F)cc2)[C@H](C)CN([C@H](C)CO)C(=O)c2cc(NS(=O)(=O)c3ccc(Cl)cc3)ccc2O1 | 0.867%
12 | C[C@@H]1CCCCO[C@@H](CN(C)Cc2ccc(C(F)(F)F)cc2)[C@H](C)CN([C@@H](C)CO)C(=O)c2cc(NS(=O)(=O)c3ccc(F)cc3)ccc2O1 | 4.16%
13 | C[C@H](CO)N1C[C@H](C)[C@H](CN(C)S(=O)(=O)c2ccc(F)cc2)OCCCC[C@H](C)Oc2ccc(NS(=O)(=O)c3ccc(Cl)cc3)cc2C1=O | 1.14%
14 | O=C(C[C@@H]1CC[C@@H]2[C@H](COC[C@@H](O)CN2C(=O)Nc2ccc(Cl)c(Cl)c2)O1)NCc1ccc(Cl)cc1 | -7.49%
15 | C[C@@H]1CN([C@@H](C)CO)C(=O)c2cc(NC(=O)Cc3ccccc3)ccc2O[C@@H](C)CCCCO[C@H]1CN(C)Cc1ccc(C(F)(F)F)cc1 | 1.88%
16 | N#C[C@@H]1[C@@H](c2ccc(-c3ccccc3F)cc2)[C@@H](CO)N1C(=O)C1CCC1 | 13.7%
17 | C[C@H](CO)N1C[C@H](C)[C@@H](CN(C)Cc2ccc(Oc3ccccc3)cc2)Oc2ccc(NS(=O)(=O)c3ccc(F)cc3)cc2CC1=O | 1.77%
18 | O=C(C[C@@H]1CC[C@@H]2[C@H](COC[C@H](O)CN2S(=O)(=O)c2ccccc2Cl)O1)N1CCC(Cc2ccccc2)CC1 | 1.45%
19 | C[C@H](CO)N1C[C@H](C)[C@H](CN(C)Cc2ccc(Cl)c(Cl)c2)OCCCC[C@H](C)Oc2ccc(NC(=O)Nc3ccc(C(F)(F)F)cc3)cc2C1=O | -9.26%
20 | COc1ccc(C#Cc2ccc([C@@H]3[C@H](CO)N4CCCCN(C(=O)Nc5ccc(F)cc5)C[C@@H]34)cc2)cc1 | -0.052% [at 30 µM]
21 | C[C@H]1CCCCO[C@H](CN(C)C(=O)NC2CCCCC2)[C@@H](C)CN([C@@H](C)CO)C(=O)c2cc(NC(=O)Nc3ccc(C(F)(F)F)cc3)ccc2O1 | -2.32%
22 | C[C@@H]1CCCCO[C@H](CN(C)S(=O)(=O)c2cccs2)[C@@H](C)CN([C@@H](C)CO)C(=O)c2cc(NC(=O)Nc3ccc(C(F)(F)F)cc3)ccc2O1 | 17.2%
23 | C[C@H](O)C#Cc1cnc2c(c1)C(=O)N([C@H](C)CO)C[C@@H](C)[C@@H](CN(C)Cc1ccc(-c3ccccc3)cc1)O2 | -12.6%
24 | Cc1ccc(S(=O)(=O)N2CC[C@@H]3[C@H](CO)N(C)c4ccc(-c5ccc(C#N)cc5)cc4[C@@H]32)cc1 | 0.52%
25 | O=C(C[C@H]1CC[C@H]2[C@@H](COC[C@@H](O)CN2Cc2ccc3c(c2)OCO3)O1)Nc1ccc(-c2ccccc2)cc1 | -11.5%
26 | COc1ccc(CN(C)C[C@H]2OCCCC[C@H](C)Oc3ccc(NC(=O)Nc4ccc(C(F)(F)F)cc4)cc3C(=O)N([C@@H](C)CO)C[C@@H]2C)cc1 | -3.85%
27 | C[C@@H]1CN([C@@H](C)CO)C(=O)c2cc(NC(=O)Nc3ccc(C(F)(F)F)cc3)ccc2O[C@@H](C)CCCCO[C@@H]1CN(C)Cc1ccncc1 | 0.97%
28 | C[C@@H]1CCCCO[C@@H](CN(C)Cc2ccc(C(F)(F)F)cc2)[C@H](C)CN([C@H](C)CO)C(=O)c2cc(NS(=O)(=O)c3ccccc3)ccc2O1 | -8.34%
29 | N#C[C@@H]1[C@@H](c2ccc(-c3cccc(F)c3)cc2)[C@H](CO)N1C(=O)NC1CCCC1 | -5.52%
30 | C[C@@H]1CN([C@H](C)CO)C(=O)c2cc(NC(=O)Nc3ccc(F)cc3)ccc2O[C@@H](C)CCCCO[C@H]1CN(C)C(=O)C1CCCCC1 | 0.2%
